Rows were chosen to be rich in hits. Some 0.92% of all compounds tested hit in one or more screens of this group.
MEP2-GFP yeast: yeast TOR pathway MEP2-GFP modulation; 330,000 tested, 0.51% active; GFP response vs DMSO, % at 10 µM; S. cerevisiae MEP2-GFP strain, flow cytometry GFP, 3 h; 100% = DMSO control level;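 active = GFP response versus DMSO above a set limit, roughly screen mean plus 3 SD, cut at about 180% in these data; inconclusive = fewer than 70 cells counted for a yeast strain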;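 also: median GFP fluorescence of the barcode-gated MEP2-GFP cells per well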
LAP4 TOR yeast: yeast TOR pathway LAP4-GFP modulation | 320,000 tested, 0.34% active | AID 2023 | GFP response vs DMSO, % at 10 µM | S. cerevisiae LAP4-GFP multiplex, flow cytometry GFP, 3 h; median GFP as percent of DMSO wells;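 active = GFP response vs DMSO above a set limit, about the screen mean plus 3 SD, cut at about 150% in these data; inconclusive = under 70 cell events counted for the yeast strain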
AGP1-GFP MLPCN: yeast TOR pathway AGP1-GFP modulation. 320,000 tested, 0.02% active. GFP response vs DMSO, % at 10 µM. S. cerevisiae AGP1-GFP multiplex flow cytometry, 3 h; GFP as percent of DMSO wells;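 active = GFP response relative to DMSO above a set limit, near screen average plus 3 SD, cut at about 150% in these data; inconclusive = fewer than 70 cells counted for the yeast strain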;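 also: median GFP channel fluorescence of the gated AGP1 strain per well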
CIT2 TOR yeast: yeast TOR pathway CIT2-GFP modulation | S. cerevisiae CIT2-GFP strain, flow cytometry, 3 h; 100 means same as DMSO wells | AID 2029 | 320,000 tested, 0.065% active | GFP response vs DMSO, % at 10 µM;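 active = GFP response relative to DMSO above a set limit, near the screen mean plus 3 SD, cut at about 150% in these data; inconclusive = Fewer than 70 cells measured for a yeast strain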;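 also: ratio of well median GFP fluorescence to mean of DMSO wells on the plate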
RPL19A-GFP yeast: modulators of TOR pathway RPL19A-GFP in S. cerevisiae; percent response vs DMSO, % at 10 µM; S. cerevisiae RPL19A-GFP strain, flow cytometry, 3 h; hits give low values; 330,000 tested, 0.3% active;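 active = percent response vs DMSO below 50%; inconclusive = fewer than 70 events counted for the yeast strain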;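 also: median channel GFP fluorescence of the barcoded RPL19A-GFP strain; ratio of sample median GFP to plate DMSO average so 100% = DMSO; lower means less RPL19A-GFP as with rapamycin TOR inhibition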
An asterisk follows results filed as active; ? = inconclusive; · = no result shown; + = active, no number; [ ] = another dose, or the depositor's remark.

SMILES	MEP2-GFP yeast	LAP4 TOR yeast	AGP1-GFP MLPCN	CIT2 TOR yeast	RPL19A-GFP yeast
CN(c1ccccc1)c1nc(N)c([N+](=O)[O-])c(Nc2cccc(F)c2)n1	111.6	97.6	102.2	102.2	104.7
Cc1c(Br)c(O)c(Br)c2sc(=O)oc12	100.4	177.1*	57.4	76.2	47.9*
O=[N+]([O-])c1cc(CN2CCCC2)c2cccnc2c1O	96.7	98.6	94.4	88.5	88.9
Cc1ccnc(SCC(=O)N2CCC(C(N)=O)CC2)n1	357.7*[may fluoresce violet]	97.8	?	?	14.5*[may fluoresce violet]
Cc1cccc(N2C(=O)C3C4C=CC(C4)C3C2=O)c1 (stereo not given)	237.6*[may fluoresce violet]	92.8	?	?	48.0*[may fluoresce violet]
CCOc1ccc(OCC)c(NC(=O)c2[nH]c(C)c(C(C)=O)c2C)c1	368.2*[may fluoresce violet]	100.7	?	?	41.3*[may fluoresce violet]
COc1ccc(CNC(=O)c2c(O)c3cccc4c3n(c2=O)CCC4)cc1OC	294.6*[may fluoresce violet]	88.2	·	?	37.8*[may fluoresce violet]
CCOP(=O)(OCC)C(Nc1cccc([N+](=O)[O-])c1)c1ccc(N(C)C)cc1 (stereo not given)	103.5	103.0	77.1	86.0	85.9
O=C1OC2(c3ccccc31)c1cc(I)c(O)c(I)c1Oc1c2cc(I)c(O)c1I	256.6*	243.4*	89.5	168.7*	119.0
Cc1ccc2nc(NC(=S)NC(=O)c3ccco3)sc2c1	124.8	63.6	?	?	39.7*[may fluoresce violet]
COc1ccc(C2=CC3=C(Br)C(=O)C(C)(OC(=O)c4ccc(Cl)nc4)C(=O)C3=CO2)cc1 (stereo not given)	84.3	58.8	6.0	?	20.9*[may fluoresce violet]
COc1ccc(/C=N/Nc2nnc(C)n2N)cc1OC(C)=O	191.9*	125.4	115.4	108.8	103.0
CCOC(=O)Cc1c(C)c2c(C)[nH]nc2oc1=O	327.6*[may fluoresce violet]	89.7	?	?	22.9*[may fluoresce violet]
Cc1nc(C(C)NC(=O)c2cc(COc3ccc(C)c(C)c3)on2)c(C)s1 (stereo not given)	147.5	70.9	?	?	16.6*[may fluoresce violet]
COc1cccc(NC(=O)NNC(=O)c2ccc3c(c2)NC(=O)C(C)(C)O3)c1	99.1	88.1	97.2	109.3	100.9
CC1(C)CC(=O)C2=C(C1)OC1=C(C(=O)CC(C)(C)C1)C2c1ccc(O)cc1O	91.9	177.8*	92.2	80.4	88.3
N#CC1=C(N)OC2=C(CC/C2=C\c2ccccc2)C1c1ccccc1 (stereo not given)	188.2*[may fluoresce violet]	107.1	18.6	?	94.5
Cc1ccc2c(c1)/C(=C/c1ccc(F)cc1)C(=O)N2	133.2	152.9*	85.0	52.0	76.8
CC1(c2cccc(Br)c2)NC(=O)N(CC(=O)N2CCc3ccccc32)C1=O (stereo not given)	95.3	97.3	101.1	104.8	96.6
O=C(CCCC(=O)OCC1CCCO1)OCC1CCCO1 (stereo not given)	281.1*[may fluoresce violet]	99.5	·	?	52.6
O=C(COc1ccccc1[N+](=O)[O-])Nc1cccnc1	100.2	98.5	105.8	111.8	100.5
COc1ccccc1Oc1coc2c(CN3CCN(C)CC3)c(O)ccc2c1=O	224.9*[may fluoresce violet]	88.8	?	?	63.1
Cc1ccc(CNc2nc(N)c([N+](=O)[O-])c(Nc3cccc(F)c3)n2)cc1	103.1	105.9	104.1	105.4	100.5
CC(=O)NCC(=O)NC(C(=O)Nc1ccc2c(c1)OCCO2)c1ccc(C)cc1 (stereo not given)	?	?	?	?	40.1*[may fluoresce violet]
C=CCNC(=O)c1ccc(Cn2c(=S)[nH]c3cc4c(cc3c2=O)OCO4)cc1	96.1	80.8	88.3	78.4	90.2
SMILES	MEP2-GFP yeast	LAP4 TOR yeast	AGP1-GFP MLPCN	CIT2 TOR yeast	RPL19A-GFP yeast
CC(C(=O)Nc1ccccc1)N(C)CCOc1ccccc1 (stereo not given)	298.6*[may fluoresce violet]	96.5	61.5	?	40.0*[may fluoresce violet]
CCOc1cc(C2C3=C(CCCC3=O)N(CC(=O)O)C3=C2C(=O)CCC3)ccc1OC	88.2	77.8	85.9	88.4	93.8
CCCOc1ccc(/C=c2\sc3ncnn3c2=O)cc1	85.7	105.3	90.5	90.8	91.5
CCCCN(C(=O)CCC(=O)Nc1cc(C)on1)C(C(=O)NC1CCCC1)c1ccccc1OCC (stereo not given)	419.6*[may fluoresce violet]	85.4	?	?	69.6
CCCCN(C(=O)CCC(=O)Nc1cc(C)on1)C(C(=O)NC1CCCC1)c1ccc(OCC)cc1 (stereo not given)	105.0	91.9	100.5	98.4	103.1
CCOc1cc(/C=C2\C(=O)ON=C2c2ccccc2)cc(Br)c1O	88.2	134.8	82.9	119.1	87.9
Cc1cccc(OCC(=O)NNC(=O)c2cc3ccccc3oc2=O)c1	210.7*[may fluoresce violet]	93.6	26.6	?	60.4
COc1ccc(CNC(=O)COC(=O)CN2C(=O)NC3(CCCC3)C2=O)cc1	96.3	98.1	95.8	92.2	93.9
COc1ccc(NC(=O)COC(=O)C2CC(=O)N(CCc3ccc(OC)c(OC)c3)C2)cc1Cl (stereo not given)	93.3	95.8	94.1	91.8	90.9
CC(=O)c1ccc(N2CCN(CC(=O)Nc3ccc(N4CCOCC4)cc3)CC2)cc1	97.6	91.2	95.1	·	91.0
Cc1nn2c(NCc3ccccn3)cc(C(C)C)nc2c1-c1ccccc1	96.3	126.7	69.9	63.7	94.0
O=P(Cc1ccccc1O)(c1ccccc1)c1ccccc1	207.8*[may fluoresce violet]	83.7	?	?	53.9
O=C(COC(=O)c1cccc(Br)c1)NCCNC(=O)COC(=O)c1cccc(Br)c1	97.0	94.4	91.5	86.5	95.7
COC(=O)CCC(C)N1CCC(Oc2ccc(C(=O)N3CCCC3)cc2)CC1 (stereo not given)	98.5	103.0	101.0	100.0	100.9
COc1ccc(C2NC(=O)c3sc4nc(C)c(C(C)=O)c(-c5ccc(Cl)cc5)c4c3N2)cc1 (stereo not given)	416.9*[may fluoresce violet]	97.2	31.9	?	30.1*[may fluoresce violet]
O=C(N/N=C/c1ccc(-c2ccc(Br)cc2)o1)c1ccc2c(c1)OCO2	91.1	162.0*	90.0	84.2	91.9
COc1ccc(CN2CCC(n3nccc3NC(=O)c3cccc(F)c3)CC2)cc1O	94.0	110.6	102.8	94.0	97.2
CCCSc1ccc(-c2nn(-c3ccccc3)cc2/C=C(/C#N)C(=O)NCCCOC)cc1	107.6	101.7	99.5	110.5	103.4
Cc1ccc(C(=O)OCC(=O)N(CC(C)C)c2c(N)n(Cc3ccccc3)c(=O)[nH]c2=O)o1	108.3	104.5	100.6	108.0	98.0
COc1ccc(CNC(=O)CCC(=O)Nc2nnc(C(F)(F)F)s2)cc1	103.1	104.1	119.3	160.7*[may fluoresce green]	95.1
CC(=O)C[C@@H](O)CC(=O)[C@H]1OC(=O)[C@H](C)CCCCc2ccccc21	92.2	96.8	100.4	96.4	93.5
CCSC1(SCC)N=C(N)C2(C#N)C(c3ccccc3)NC3=C(CCC3)C12C#N (stereo not given)	277.4*[may fluoresce violet]	96.6	19.9	?	42.1*[may fluoresce violet]
Cc1cc(C)cc(NC(=O)COC(=O)COc2cccc3c2OC(C)(C)C3)c1	105.0	113.6	115.0	101.6	101.2
COc1ccc(CCNC(=O)CSc2nnc3ccc(-c4ccccn4)nn23)cc1OC	94.4	107.6	108.2	84.3	97.7
Cc1[nH]c2ccccc2c1C(=O)C(C)OC(=O)C1CCC1 (stereo not given)	102.7	189.1*	57.3	63.8	67.8
Cc1ccc(SCCCn2cncn2)cc1	319.8*[may fluoresce violet]	86.5	20.8	?	45.4*[may fluoresce violet]
CCCC(=O)Nc1cccc(NC(=O)c2ccccc2Br)c1	286.4*[may fluoresce violet]	95.6	?	?	34.0*[may fluoresce violet]
Cc1ccc(C)c(NC(=O)COC(=O)c2ccc3c(c2)OCCO3)c1	104.7	108.7	104.1	97.8	106.2
Cc1cccc(OCC(=O)NCCNC(=O)c2ccccn2)c1	?	?	?	?	31.1*[may fluoresce violet]
